From paper PMC10812921, “Transcriptional Coactivator BOB1 (OBF1, OCA-B) Modulates the Specificity of DNA Recognition by the POU-Domain Factors OCT1 and OCT2 in a Monomeric Configuration” come the findings set out here.

For one assay, the target named is POU1 (OCT1 POU domain) (human, UniProt P14859 260-458). The experiment in a line: EMSA-SELEX-seq; no BOB1; 20 mM Tris-HCl pH 7.6, 140 mM NaCl, 10% glycerol, 0.5 mM EDTA, 0.05% Triton X-100, 0.1 mg/mL BSA, 0.1 mg/mL poly(dI-dC), 5 mM DTT, room temperature, 20 min; high values mean tight binding. The following applies: protein: recombinant; dsDNA, one strand shown. In a few lines: (§1)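 With or without 28 ng coactivator protein, 30 ng of tagged POU-domain protein was combined with 300 ng of a PCR-amplified double-stranded random 35-nt library in 20 μL Tris–HCl pH 7.6 binding buffer for 20 min at RT. The protein came from E. coli BL21 and had been purified under denaturing conditions and renatured. Four rounds of cutting complex bands from native 6% PAGE, elution and PCR amplification preceded Illumina sequencing. The binding preference figure is the percentage of sequenced 8-mers matching a motif pattern.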
Chain of POU1 (OCT1 POU domain) (P14859 260-458): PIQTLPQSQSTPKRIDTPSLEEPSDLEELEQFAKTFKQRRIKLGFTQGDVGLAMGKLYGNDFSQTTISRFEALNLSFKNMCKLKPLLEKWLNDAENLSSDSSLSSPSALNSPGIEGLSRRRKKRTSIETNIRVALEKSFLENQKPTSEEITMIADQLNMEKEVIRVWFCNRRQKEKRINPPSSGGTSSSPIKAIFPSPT

The next assay has as its target T1, POU2 (OCT2 POU domain) (human, UniProt P09086 175-386).
T1 sequence: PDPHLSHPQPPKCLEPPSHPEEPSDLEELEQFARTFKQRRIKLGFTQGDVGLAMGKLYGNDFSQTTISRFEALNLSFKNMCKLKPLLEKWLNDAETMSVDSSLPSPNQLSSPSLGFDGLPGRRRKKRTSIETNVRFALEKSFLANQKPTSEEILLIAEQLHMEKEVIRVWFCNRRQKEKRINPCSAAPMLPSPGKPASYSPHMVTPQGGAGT
The assay is described as above. The conditions noted are these: protein: recombinant; dsDNA, one strand shown. In a few lines:
as §1

Assay [1] has as its target POU1 (OCT1 POU domain);BOB1 (OBF1, OCA-B) (human;human, UniProt P14859;Q16633 260-458;1-256, |). Put plainly: EMSA-SELEX-seq; with BOB1 (ternary complex band); 20 mM Tris-HCl pH 7.6, 140 mM NaCl, 10% glycerol, 0.5 mM EDTA, 0.05% Triton X-100, 0.1 mg/mL BSA, 0.1 mg/mL poly(dI-dC), 5 mM DTT, room temperature, 20 min; high values mean tight binding. The following applies: protein: recombinant;recombinant; copies: 1;1; dsDNA, one strand shown. In outline:
as §1
A general note: A gel shift assay detects complexes by their altered migration in electrophoresis.

Assay [2] concerns the target T2, POU2 (OCT2 POU domain);BOB1 (OBF1, OCA-B) (human;human, UniProt P09086;Q16633 175-386;1-256, |).
T2 sequence 1: T1 sequence
T2 sequence 2: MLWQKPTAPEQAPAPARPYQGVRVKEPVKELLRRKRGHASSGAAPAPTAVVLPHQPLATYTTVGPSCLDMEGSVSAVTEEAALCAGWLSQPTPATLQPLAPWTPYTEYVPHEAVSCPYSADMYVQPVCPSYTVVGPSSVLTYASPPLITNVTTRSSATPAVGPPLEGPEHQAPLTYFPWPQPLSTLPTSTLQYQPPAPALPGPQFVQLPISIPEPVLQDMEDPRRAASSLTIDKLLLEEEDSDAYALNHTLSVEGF
The description is as above. The conditions noted are these: protein: recombinant;recombinant; copies: 1;1; dsDNA, one strand shown. In a few lines: as §1

ACGCTAAT: the binding signal with POU1 (OCT1 POU domain) was 0.108 % of ANNNNAAN 8-mers; with POU2 (OCT2 POU domain), 0.14 % of ANNNNAAN 8-mers; in assay [1] it was 0.046 % of ANNNNAAN 8-mers; in assay [2], 0.0611 % of ANNNNAAN 8-mers.

ACCTTAAT: the binding signal is 0.0629 % of ANNNNAAN 8-mers in the assay with POU1 (OCT1 POU domain), 0.0679 % of ANNNNAAN 8-mers in the assay with POU2 (OCT2 POU domain), 0.0418 % of ANNNNAAN 8-mers in assay [1] and 0.0545 % of ANNNNAAN 8-mers in assay [2].

Regarding AGACGAAG, the binding signal with POU1 (OCT1 POU domain) was 0.0198 % of ANNNNAAN 8-mers; with POU2 (OCT2 POU domain), 0.019 % of ANNNNAAN 8-mers; in assay [1], 0.0203 % of ANNNNAAN 8-mers; in assay [2], 0.0272 % of ANNNNAAN 8-mers.

As to ACGCGAAG, the binding signal is 0.0172 % of ANNNNAAN 8-mers with POU1 (OCT1 POU domain), 0.0121 % of ANNNNAAN 8-mers in the assay with POU2 (OCT2 POU domain), 0.0168 % of ANNNNAAN 8-mers in assay [1] and 0.0239 % of ANNNNAAN 8-mers in assay [2].

In the case of ATTCGAAG, the binding signal with POU1 (OCT1 POU domain) was 0.0564 % of ANNNNAAN 8-mers; in the assay with POU2 (OCT2 POU domain), 0.0656 % of ANNNNAAN 8-mers; in assay [1] it was 0.0464 % of ANNNNAAN 8-mers; in assay [2], 0.0405 % of ANNNNAAN 8-mers.

Consider ACCCAAAA, for which the binding signal with POU1 (OCT1 POU domain) is 0.0214 % of ANNNNAAN 8-mers; in the assay with POU2 (OCT2 POU domain), 0.015 % of ANNNNAAN 8-mers; in assay [1], 0.0246 % of ANNNNAAN 8-mers; in assay [2], 0.0206 % of ANNNNAAN 8-mers.

With ACTCTAAA, the binding signal with POU1 (OCT1 POU domain) is 0.0271 % of ANNNNAAN 8-mers; with POU2 (OCT2 POU domain), 0.0299 % of ANNNNAAN 8-mers; in assay [1], 0.0285 % of ANNNNAAN 8-mers; in assay [2], 0.0248 % of ANNNNAAN 8-mers.

For AAATTAAG, the binding signal with POU1 (OCT1 POU domain) was 0.303 % of ANNNNAAN 8-mers; with POU2 (OCT2 POU domain) it was 0.342 % of ANNNNAAN 8-mers; in assay [1], 0.238 % of ANNNNAAN 8-mers; in assay [2] it was 0.319 % of ANNNNAAN 8-mers.

Take ACTTAAAT: the binding signal in the assay with POU1 (OCT1 POU domain) was 0.0767 % of ANNNNAAN 8-mers; with POU2 (OCT2 POU domain) it was 0.11 % of ANNNNAAN 8-mers; in assay [1] it was 0.0714 % of ANNNNAAN 8-mers; in assay [2], 0.057 % of ANNNNAAN 8-mers.

Regarding ACACCAAG, the binding signal with POU1 (OCT1 POU domain) is 0.0103 % of ANNNNAAN 8-mers; with POU2 (OCT2 POU domain) it was 0.0178 % of ANNNNAAN 8-mers; in assay [1], 0.0129 % of ANNNNAAN 8-mers; in assay [2] it was 0.0124 % of ANNNNAAN 8-mers.

Consider AATAGAAG, for which the binding signal was 0.0534 % of ANNNNAAN 8-mers with POU1 (OCT1 POU domain), 0.0587 % of ANNNNAAN 8-mers with POU2 (OCT2 POU domain), 0.0558 % of ANNNNAAN 8-mers in assay [1] and 0.057 % of ANNNNAAN 8-mers in assay [2].

For ACAGAAAG, the binding signal in the assay with POU1 (OCT1 POU domain) was 0.0297 % of ANNNNAAN 8-mers; with POU2 (OCT2 POU domain), 0.0236 % of ANNNNAAN 8-mers; in assay [1], 0.0281 % of ANNNNAAN 8-mers; in assay [2], 0.0239 % of ANNNNAAN 8-mers.

As to AGGTCAAA, the binding signal in the assay with POU1 (OCT1 POU domain) is 0.0587 % of ANNNNAAN 8-mers; in the assay with POU2 (OCT2 POU domain) it was 0.0403 % of ANNNNAAN 8-mers; in assay [1], 0.0632 % of ANNNNAAN 8-mers; in assay [2], 0.0421 % of ANNNNAAN 8-mers.

Consider ACCCTAAG, for which the binding signal was 0.0118 % of ANNNNAAN 8-mers with POU1 (OCT1 POU domain), 0.0178 % of ANNNNAAN 8-mers with POU2 (OCT2 POU domain), 0.0133 % of ANNNNAAN 8-mers in assay [1] and 0.0107 % of ANNNNAAN 8-mers in assay [2].

In the case of AGAAGAAA, the binding signal with POU1 (OCT1 POU domain) was 0.0507 % of ANNNNAAN 8-mers; with POU2 (OCT2 POU domain) it was 0.0685 % of ANNNNAAN 8-mers; in assay [1] it was 0.055 % of ANNNNAAN 8-mers; in assay [2], 0.0471 % of ANNNNAAN 8-mers.
